We go through 27 molecules from PubChem BioAssay (NCI).

Compounds without any hit were thinned out: in the full panel of roughly 83,000, 20% have a hit.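 48-hour exposure, single concentration, 96-well plates; percent growth endpoint where 0 means no net growth. Active: below 10.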 Values without a mark were called inactive. The source made the active and inactive calls.

Test systems include T-47D breast; MDA-MB-435 melanoma; SW-620 colon; MCF7 breast; HCT-116 colon; HCC-2998 colon; KM12 colon; BT-549 breast.
Test in all cases: NCI-60 one-dose screen, 48 h (100 = growth as untreated, 0 = no growth, -100 = all killed)
Holding throughout (settings): 10 µM unless noted

On to `O=C(O)c1cccc(CN2CCN(c3cc4c(cc3F)c(=O)c(C(=O)O)cn4C3CC3)CC2)c1O`, for which the growth was 96.6% with T-47D breast; 99% in the test with MDA-MB-435 melanoma; 102% with SW-620 colon; 97.6% in the test on MCF7 breast; 104% in the test on HCT-116 colon; 105% in the test on HCC-2998 colon. Further, in the test on KM12 colon, the growth is 104%.

For the molecule `CCCCCCNC(=O)Nc1ncnc2c1ncn2-c1ccccc1`, the growth in the test with T-47D breast is 66.6%; in the test with MDA-MB-435 melanoma it was 102%; with SW-620 colon it was 95.9%; in the test with MCF7 breast, 89.4%; in the test with HCT-116 colon, 90.2%; with HCC-2998 colon, 118%. Besides, in the test with KM12 colon, the growth is 108%.

For `O=C(Nc1ccc(Nc2ccncc2)cc1)c1ccc([N+](=O)[O-])cc1`, the growth with T-47D breast is 29.7%; in the test on MDA-MB-435 melanoma, 79.5%; in the test on SW-620 colon, 30.5%; in the test on MCF7 breast it was 51.6%; with HCT-116 colon it was 27.3%; in the test on HCC-2998 colon it was 66.7%. Moreover, the growth in the test on KM12 colon is 79.5%.

For `COc1ccc2nc3cc(Cl)ccc3c(Nc3ccc(O)cc3)c2c1`, the growth is 80% in the test on T-47D breast; 96% in the test with MDA-MB-435 melanoma; 49.1% with SW-620 colon; 24.6% in the test with MCF7 breast; 53.1% in the test on HCT-116 colon; 62.1% in the test with HCC-2998 colon. In the test on KM12 colon, the growth was 63.5%.

As to `COc1ccc2c(c1)C(C)Cc1c(ncnc1-n1cnc3ccccc31)N2C` (configuration not stated), the growth with T-47D breast is 56.9%; with MDA-MB-435 melanoma, 0.335% (active); in the test with SW-620 colon, 23.8%; in the test on MCF7 breast it was 18.6%; in the test on HCT-116 colon, 10.3%; in the test with HCC-2998 colon, 25.4%. Further, the growth with KM12 colon is 17.8%.

For the molecule `Cc1cc2c(C(C)C)c(O)c(O)c(C=NCc3ccoc3)c2c(O)c1-c1c(C)cc2c(C(C)C)c(O)c(O)c(C=NCc3ccco3)c2c1O`, the growth with T-47D breast is 33.5%; with MDA-MB-435 melanoma, 67.1%; with SW-620 colon, 24.6%; with MCF7 breast, 22.4%; in the test with HCT-116 colon it was 20.7%; in the test with HCC-2998 colon it was 35.5%. Further, the growth in the test on KM12 colon was 19.4%.

As for `CCN(CCO)CCC(=O)c1ccc([N+](=O)[O-])cc1`, the growth in the test on T-47D breast is 90.6%; in the test on MDA-MB-435 melanoma, 111%; in the test with SW-620 colon, 113%; in the test on MCF7 breast, 98.6%; in the test with HCT-116 colon, 112%; with HCC-2998 colon, 97.4%. In addition, the growth with KM12 colon was 102%.

On to `Cc1cc(C)c(O)c(CNCCCNCc2cc(C)cc(C)c2O)c1`, for which the growth is 67.3% in the test on T-47D breast; 2.52% (active) in the test with MDA-MB-435 melanoma; 71.8% in the test on SW-620 colon; 38.2% in the test with MCF7 breast; 51.6% with HCT-116 colon; -51.4% (active) with HCC-2998 colon. For the same molecule, the growth in the test on KM12 colon was 61.3%.

Regarding `COc1ccc(C(=O)CSc2nccc(Nc3ccc(C(=O)O)cc3)n2)cc1`, the growth is 102% with T-47D breast; 106% in the test with MDA-MB-435 melanoma; 95.6% with SW-620 colon; 101% in the test with MCF7 breast; 95.7% in the test on HCT-116 colon; 104% in the test on HCC-2998 colon. For the same molecule, in the test with KM12 colon, the growth is 101%.

Take `COc1ccc(/C=C(/C(=O)c2ccc(Cl)cc2)C(=O)C(F)(F)F)cc1`: the growth in the test with T-47D breast was 90.3%; with BT-549 breast, 111%; in the test on MCF7 breast, 77.2%; in the test on HCT-116 colon, 101%; with HCC-2998 colon it was 93.4%; in the test on KM12 colon, 91.6%.

With `CCOC(=O)C(C(C)=O)c1nc2sc3cc(Cl)c(Cl)cc3n2c(=O)c1C#N` (configuration not stated), the growth with T-47D breast is 78%; with MDA-MB-435 melanoma, 106%; in the test on SW-620 colon it was 116%; in the test with MCF7 breast, 65.4%; with HCT-116 colon, 101%; in the test with HCC-2998 colon it was 106%. For the same molecule, in the test on KM12 colon, the growth was 98.6%.

As to `O=C1C(Cl)=C(Nc2ccc3cn[nH]c3c2)C(=O)c2ccccc21`, the growth was -52.3% (active) with T-47D breast; -95% (active) with MDA-MB-435 melanoma; -86% (active) in the test on SW-620 colon; -68.3% (active) with MCF7 breast; -98.6% (active) with HCT-116 colon; -83% (active) in the test on HCC-2998 colon. Further, the growth in the test on KM12 colon was 28%.

As for `O=C1COCCN1c1ccc(NCc2cn(Cc3cccc4ccccc34)c3ccccc23)cc1`, the growth was 43.1% in the test with T-47D breast; 98% with MDA-MB-435 melanoma; 83% in the test with SW-620 colon; 63.4% in the test with MCF7 breast; 39.3% in the test with HCT-116 colon; 103% in the test with HCC-2998 colon. For the same molecule, the growth in the test with KM12 colon was 96.5%.

With `COc1cc2c(=O)[nH]c3cc([N+](=O)[O-])ccc3c2cc1[N+](=O)[O-]`, the growth was 49.1% with T-47D breast; 50.4% in the test on BT-549 breast; 35.5% with SW-620 colon; 16.5% in the test with MCF7 breast; 21.5% in the test with HCT-116 colon; 53.3% with KM12 colon.

Take `Nc1cc(Cl)cc2cccnc12`: the growth was 112% with T-47D breast; 106% with MDA-MB-435 melanoma; 102% with SW-620 colon; 95.2% with MCF7 breast; 109% in the test on HCT-116 colon; 93.5% with HCC-2998 colon. Further, the growth with KM12 colon was 101%.

In the case of `O=C(N[C@@H]1CCCc2ccccc21)[C@H](CCC(=O)N1CCN(C2CCCCC2)CC1)N1C(=O)[C@@H](N2C(=O)OC[C@@H]2c2ccccc2)[C@H]1/C=C/c1ccccc1`, the growth in the test with T-47D breast was 44.4%; in the test with MDA-MB-435 melanoma, 9.89% (active); in the test with SW-620 colon it was 37.7%; with MCF7 breast, 16.5%; in the test on HCT-116 colon, 23.8%; with HCC-2998 colon it was 11.6%. In addition, the growth in the test with KM12 colon is 35.5%.

Consider `CCOC(=O)CCC[P+](c1ccccc1)(c1ccccc1)c1ccccc1`, for which the growth in the test with T-47D breast is 27.5%; in the test on MDA-MB-435 melanoma it was 60.4%; in the test with SW-620 colon, 84.7%; with MCF7 breast, 59.7%; in the test on HCT-116 colon, 63.4%; with HCC-2998 colon, 56.3%. Further, the growth in the test with KM12 colon is 44.7%.

With `Cc1nc(Cl)c2c(n1)N(C)c1ccc(Cl)cc1C(C)C2` (configuration not stated), the growth in the test with T-47D breast was 71%; in the test on MDA-MB-435 melanoma, 85.9%; in the test on SW-620 colon, 86.5%; with MCF7 breast it was 95.6%; with HCT-116 colon, 80.1%; in the test on HCC-2998 colon it was 98.6%. In addition, the growth in the test on KM12 colon is 92.4%.

As to `O=C(Nc1cccc(F)c1)c1cc(=O)[nH]c2cc(Br)ccc12`, the growth with T-47D breast was 48.1%; in the test on MDA-MB-435 melanoma, -21.8% (active); in the test with SW-620 colon it was 27.7%; in the test on MCF7 breast, 17.6%; in the test on HCT-116 colon, 19.1%; in the test with HCC-2998 colon, 65%. In the test with KM12 colon, the growth was 21.5%.

Consider `Nc1nc(Nc2ccccc2)c2ncn(Cc3cc4c(cc3Br)OCO4)c2n1`, for which the growth in the test with T-47D breast is 72.3%; in the test with MDA-MB-435 melanoma it was -16.9% (active); in the test on SW-620 colon it was 20.5%; with MCF7 breast it was 12.4%; with HCT-116 colon, 7.79% (active); in the test with HCC-2998 colon, 23%. The growth in the test on KM12 colon was 11.6%.

Turning to `CC1Cc2c(Cl)ncnc2N(C)c2ccc(O)cc21` (configuration not stated), the growth with T-47D breast was 81.7%; in the test on MDA-MB-435 melanoma, 30.5%; in the test on SW-620 colon, 38.1%; in the test on MCF7 breast, 55.1%; with HCT-116 colon, 65.6%; in the test on HCC-2998 colon, 59.4%. The growth with KM12 colon was 10.4%.

With `O=C(CCN1CCCCC1)c1ccc(Cl)cc1`, the growth with T-47D breast was 92.6%; in the test with MDA-MB-435 melanoma it was 105%; in the test with SW-620 colon, 103%; in the test on MCF7 breast, 91.8%; with HCT-116 colon, 96.7%; in the test with HCC-2998 colon, 112%. The growth with KM12 colon is 102%.

Regarding `O=C(CCCSc1nc(-c2ccccc2)cc(-c2ccccc2)n1)NO`, the growth with T-47D breast was -2.43% (active); in the test on MDA-MB-435 melanoma it was 12.3%; with SW-620 colon, 16%; with MCF7 breast, 9.38% (active); in the test on HCT-116 colon, 9.52% (active); in the test with HCC-2998 colon, 17.7%. Moreover, in the test with KM12 colon, the growth is 14.4%.

Consider `Cc1ccc(Oc2c(/C=N/NC(=O)Cn3c(=O)sc4ccccc43)c(C)nn2-c2ccccc2)cc1`, for which the growth in the test on T-47D breast was 20.4%; in the test with MDA-MB-435 melanoma, 61.7%; with SW-620 colon it was 68.4%; with MCF7 breast, 31.1%; in the test on HCT-116 colon, 37%; in the test on HCC-2998 colon, 69.2%. Besides, the growth in the test with KM12 colon was 49.3%.

Regarding `CCCn1ccnc1C(O)c1ccc(OCc2ccccc2)c(OC)c1` (configuration not stated), the growth in the test on T-47D breast was 83.3%; with MDA-MB-435 melanoma, 94.3%; with SW-620 colon, 98%; in the test with MCF7 breast, 85.4%; with HCT-116 colon, 92.6%; in the test on HCC-2998 colon, 95.8%. Moreover, in the test with KM12 colon, the growth was 101%.

Regarding `CCOc1ccc(/C=C(\C#N)c2cc3ccccc3[nH]2)cc1`, the growth in the test on T-47D breast is 39.7%; in the test with MDA-MB-435 melanoma, -28.8% (active); in the test on SW-620 colon it was 24.6%; with MCF7 breast it was 24.7%; in the test with HCT-116 colon, 37.1%; in the test with HCC-2998 colon, 72.5%. In addition, in the test with KM12 colon, the growth is 22.5%.

Take `O=C(NCCCNC(=O)OCc1ccc2c(Br)cc(Br)c(O)c2n1)OCc1ccc2c(Br)cc(Br)c(O)c2n1`: the growth with T-47D breast was -58.2% (active); in the test with MDA-MB-435 melanoma it was -71.2% (active); in the test on SW-620 colon, -44.7% (active); in the test with MCF7 breast it was -28.1% (active); in the test on HCT-116 colon, -66% (active); in the test with HCC-2998 colon, -42.5% (active). Further, the growth in the test on KM12 colon is 7.57% (active).
